± gives the standard deviation or the standard deviation of the averaged measurements.
Legend:
Settings in all cases: 25 µM; exposure: 24-48 hpf
[1] = test system: Danio rerio Tg(wt1b:EGFP) embryo, pronephros; experiment: glomerular separation, fold change vs DMSO control; higher = glomeruli further apart (abnormal)
Summary of the method: (§1)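 Dechorionated Tg(wt1b:EGFP) zebrafish embryos were kept from 24 to 48 hpf at 28.5°C in HEPES-buffered E3 containing 0.003% PTU, 0.5% DMSO and 25 μM compound. The pronephroi were then imaged from the dorsal side in agarose-filled 96-well plates at 470 nm with 10 z-slices, and 16 reference points were placed by hand on maximum projections in Fiji so that a macro could calculate distances and angles. Values lying more than 2 SD from the mean of a feature were discarded. Every feature is given as a fold change against the mean of DMSO-treated embryos from the same day.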

[2] = test system: Danio rerio Tg(wt1b:EGFP) embryo, pronephros; experiment: glomerular width (mean of left and right), fold change vs DMSO control; higher = wider glomerulus
Summary of the method: as §1

[3] = test system: Danio rerio Tg(wt1b:EGFP) embryo, pronephros; experiment: fraction of imaged embryos annotated as normal kidney; higher = less nephrotoxic; extreme values may be limits of the assay
Summary of the method: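 The value given is the share of embryos in each treatment scored as having a normal kidney. To obtain it, dechorionated Tg(wt1b:EGFP) zebrafish embryos were treated from 24 to 48 hpf at 28.5°C with 25 μM compound in 0.5% DMSO, in 5 mM HEPES-buffered E3 with 0.003% PTU. Pronephroi were imaged by widefield fluorescence (470 nm, 10 z-slices), and every embryo was annotated by hand from maximum projections.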

[4] = test system: Danio rerio Tg(wt1b:EGFP) embryo, pronephros; experiment: pronephric angle neck segment to proximal convoluted tubule (mean of left and right), fold change vs DMSO control; higher = larger pronephric angle
Summary of the method: as §1

Structure (SMILES) | glomerular separation [1] | glomerular width [2] | fraction of imaged embryos annotated as normal kidney [3] | pronephric angle neck segment [4]
CN1C(=O)CCS(=O)(=O)C1c1ccc(Cl)cc1 (stereo unspecified) [Chlormezanone] | 1.15 ± 0.46 | 1.05 ± 0.11 | 0.545 | 0.989 ± 0.059
OC(c1ccccc1)(c1ccccc1)C1CCNCC1 [Azacyclonol] | 0.869 ± 0.25 | 0.9558 ± 0.0054 | 0.833 | 0.994 ± 0.029
CC(=O)OCC1=C(C(=O)O)N2C(=O)[C@@H](N)[C@H]2SC1 [Cephalosporanic acid, 7-amino] | 0.819 ± 0.17 | 1.136 ± 0.0094 | 1 | 0.977 ± 0.06
CN[C@@H]1[C@@H](O)[C@@H](O[C@@H]2[C@@H](O)[C@H](O[C@H]3O[C@H](CN)CC[C@H]3N)[C@@H](N)C[C@H]2N)OC[C@]1(C)O.CN[C@@H]1[C@@H](O)[C@@H](O[C@@H]2[C@@H](O)[C@H](O[C@H]3O[C@H]([C@@H](C)N)CC[C@H]3N)[C@@H](N)C[C@H]2N)OC[C@]1(C)O.CN[C@@H]1[C@@H](O)[C@@H](O[C@@H]2[C@@H](O)[C@H](O[C@H]3O[C@H]([C@@H](C)NC)CC[C@H]3N)[C@@H](N)C[C@H]2N)OC[C@]1(C)O [Gentamicine sulfate] | 0.941 ± 0.25 | 1.02 ± 0.024 | 0.667 | 1.01 ± 0.029
